# Shown is part of a subset that was picked to be rich in hits.
# ERG Ets-DNA blk – inhibitors of human ERG Ets domain-DNA interaction. AID 624246. fluorescence polarization, His-ERG Ets domain / labelled DNA. actives 0.028% (n = 370,000). Potency, µM (doses to about 76.9 µM), usual class: inhibitors. P11308; active means well fitted inhibition curve with a large enough effect in the polarisation, with a control signal flat; inconclusive means small, poorly fitted or top-dose-only effect, or effect the other way, or a change in a side signal; inactive means no such curve, though single readings can be large or run the other way; the % refers to the polarisation;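 further: polarization taken with two DNA probes labelled with fluorescein and Texas red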
# Target sequence (P11308 whole entry, looked up, the tested form may be a part): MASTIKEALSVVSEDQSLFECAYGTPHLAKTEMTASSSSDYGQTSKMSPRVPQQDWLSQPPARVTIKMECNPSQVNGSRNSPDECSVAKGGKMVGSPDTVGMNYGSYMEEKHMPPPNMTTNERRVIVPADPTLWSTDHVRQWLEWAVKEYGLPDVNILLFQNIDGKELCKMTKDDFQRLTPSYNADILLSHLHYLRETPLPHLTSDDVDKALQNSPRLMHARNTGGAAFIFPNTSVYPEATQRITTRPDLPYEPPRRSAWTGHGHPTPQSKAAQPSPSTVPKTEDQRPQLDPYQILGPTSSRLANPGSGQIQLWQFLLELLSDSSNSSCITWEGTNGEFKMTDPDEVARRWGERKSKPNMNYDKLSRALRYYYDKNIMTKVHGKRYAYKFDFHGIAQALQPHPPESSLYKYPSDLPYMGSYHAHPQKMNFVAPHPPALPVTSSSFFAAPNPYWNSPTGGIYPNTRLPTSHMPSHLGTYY
#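 His-tagged ERG Ets domain (1 uM in the protein solution; 300mM KCl, 50mM Tris-HCl, 1mM EDTA, 1mM DTT, pH 7.5) received compound, then a probe mix of 5 nM fluorescein-DNA and 100nM Texas-615-DNA. Fluorescence polarization was read for both dyes.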
# RORg inh – ROR gamma (mouse) transcription inhibition. actives 5.4% (n = 310,000). Potency, µM (highest dose often 53.6 µM), most hits filed as inhibitors. P51450. Drosophila S2 Gal4-RORgamma UAS-luciferase reporter, 20 h; further: nearly all actives have a fitted effect of over 60% in size
#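 Luminescence from a UAS-regulated Photinus luciferase reporter in stably transfected Drosophila Schneider cells is measured; decreased signal marks ROR gamma inhibition. Fusion expression is induced by 700 uM copper sulfate for 20 hr.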
# Giardia killer – kills Giardia lamblia. actives 0.15% (n = 340,000). activity change, % at 7.66 µM, hits read low. Giardia lamblia trophozoite viability; in the data active means activity change below about -80%; inconclusive means between about -30% and that limit;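 further: parasites exposed to compound for two days anaerobically before the ATP read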
#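 Anaerobic 48 hrs incubation at 37 deg C of 100 trophozoites/well with test compounds; ATPLite 1-Step luminescence, 15-30 min RT, reports cellular ATP as viability.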
# Integrin act MD – integrin-mediated muscular dystrophy alleviation activation; actives 0.064% (n = 350,000); Potency, µM (titrated, usually from 38.3 µM), actives largely listed as activators; alpha7betagal myoblasts, beta-gal FDG fluorescence, 48 h; AID 624291; further: nearly all actives have a fitted effect of over 60% in size
#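 Alpha7betagal+/- myoblasts (passage 13) were plated 16-24 hr, then exposed to compounds (1:260 dilution of DMSO stock) for 48 hours at 37C. After MPER lysis, β-galactosidase reporter activity was read as FDG fluorescence (ex 480/em 540) after 30 minutes.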
# Gal4-VP16 FLuc – counter-screen for ROR gamma inhibitors: Gal4-VP16 reporter | Drosophila S2 Gal4-VP16 UAS-luciferase, luminescence, 20 h | Potency, µM (doses to about 53.6 µM), most hits filed as inhibitors | actives 3.5% (n = 310,000) | AID 2546;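 further: Gal4-VP16 expression switched on by copper sulfate through the metallothionein promoter; nearly all actives have a fitted effect of over 50% in size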
# A number is an active result; – = inactive; ? = inconclusive; · = no result given; [ ] = dose if it differs, or a comment. Unless noted, the call rests on the fitted dose curve; in most records, active means well fitted curve in the direction sought with a large enough effect; inconclusive means small, poorly fitted or top-dose-only effect, or another doubt; inactive means no such curve, though single readings can be large; an effect the other way counts as inactive or inconclusive.
SMILES,ERG Ets-DNA blk,RORg inh,Giardia killer,Integrin act MD,Gal4-VP16 FLuc
CCOC(=O)c1c(NC(=S)Nc2ccccc2)sc2c1CC(C)(C)SC2,–,2.8µM,–,–,4µM
CCn1c(/C=N/c2nc3ccccc3n2C)nc2ccccc21,·,13µM,–,–,?
Cc1ccc(CN(Cc2cc3cc(C)ccc3[nH]c2=O)Cc2nnnn2Cc2ccccc2)cc1,·,·,–,·,·
O=C(/C=C/c1ccccc1)CC(O)(c1ccccc1)C(F)(F)F (centres undefined),·,?,–,–,?
Cc1ccc(C(=O)C(C)OC(=O)C2CCN(c3ccc(C(F)(F)F)cn3)CC2)cc1C (centres undefined),–,·,–,–,·
COCC1CCN(C(=O)c2cc(COc3ccc(F)cc3Cl)on2)C1 (centres undefined),·,·,·,–,·
CN1C(=O)C2(Oc3ccccc3C3CC(c4ccccc4)=NN32)c2ccccc21 (centres undefined),–,–,–,–,–
Cc1ccc(NC(=O)c2ccccc2NS(=O)(=O)c2ccc(Cl)s2)cc1,–,?,–,–,20µM
CSc1nc(O)c(N=Nc2ccc(F)cc2F)c(=O)[nH]1,–,?,–,?,10µM
CCCn1c(NC(=O)C2COc3ccccc3O2)nc2ccccc21 (centres undefined),–,1.41µM,–,–,1.41µM
CCCCN1CCc2nc(N3CCN(c4ncccn4)CC3)ncc2C1,–,·,·,·,·
CC(=O)c1ccc(S(=O)(=O)Nc2ccc(C(=O)N(C)CC(=O)Nc3cccc(C)c3C)cc2)cc1,–,·,–,–,·
Fc1ccccc1-c1nc(NCc2ccccc2)c2ccccc2n1,–,–,–,–,–
CCOc1ccc(N=Nc2ccc(O)c3ncccc23)cc1,–,0.282µM,–,–,0.398µM
COc1ccc(C(=O)N2N=C(c3ccccc3)CC2(O)C(F)(F)F)cc1 (centres undefined),–,15.8µM,–,–,–[10 µM]
CCc1ccc(-c2csc3ncn(CC)c(=O)c23)cc1,–,–,–,–,–
Cc1ccc(SCc2cn3ccccc3n2)cc1,–,10µM,–,–,?
Cn1c2ccccc2c2cc(/C=N/NC(=O)c3ccc(O)cc3O)ccc21,–,?,–,–,?
CCCn1nc(C(=O)Nc2cc(OCC)c(N3CCOCC3)cc2OCC)c2ccccc2c1=O,–,·,–,–,·
CC1CCCCC1NC(=O)NC(=O)COC(=O)c1nccnc1N (centres undefined),–,·,–,–,·
COc1ccc(C(=O)N/C(=C/c2ccc(Cl)cc2)C(=O)Nc2ccc(C(=O)O)cc2)cc1,–,–,–,–,–
Cc1ccc(NC(=S)Nc2nc(CC(=O)Nc3ccccc3)cs2)cc1,–,1.4µM,–,–,5.6µM
NC(=S)N/N=C/c1ccc(-c2cccc([N+](=O)[O-])c2)o1,–,1µM,–,–,4.5µM
CC(C)(C)c1ccc(C(=O)NCCC(=O)Nc2ccc3c(c2)OCCO3)cc1,–,·,–,–,·
CC1CCCN(C(=S)Nc2ccc(F)cc2)C1 (centres undefined),–,8.9µM,–,–,–[10 µM]
SMILES,ERG Ets-DNA blk,RORg inh,Giardia killer,Integrin act MD,Gal4-VP16 FLuc
CCCCNC(=O)c1ccc2c(c1)C(=O)N(Cc1ccncc1)C2=O,–,–,–,–,–
CCCCCc1nc2sc3c(c2c(=O)n1NC(=O)c1ccc([N+](=O)[O-])cc1)CC(C)(C)OC3,–,22µM,–,–,–
CCOc1ccc(OCCC(=O)OC(C)C(=O)Nc2ccc(C(C)=O)cc2)cc1 (centres undefined),–,–,–,–,–
CCCCn1c(NC(=S)Nc2ccccc2)nc2ccccc21,–,1µM,–,–,1.41µM
CNc1sc(C(=O)c2ccccc2F)c(N)c1-c1nc2ccccc2s1,–,7.9µM,–,–,13µM
COc1ccc(C2CCCN2C(=S)Nc2ccc(C)c(C)c2)cc1OC (centres undefined),–,13µM,–,–,?
CN1C[C@H](C(=O)N[C@]2(C)O[C@@]3(O)C4CCCN4C(=O)[C@H](Cc4ccccc4)N3C2=O)C[C@@H]2c3cccc4[nH]cc(c34)C[C@H]21 (some centres undefined),·,–,·,·,–
Cc1ccc(C(C[N+](=O)[O-])n2nc(C)cc2C)cc1 (centres undefined),–,–,–,–,–
O=C(Cl)c1cccc([N+](=O)[O-])c1,·,–,·,·,–
COc1ccccc1-c1nc2ccccc2c(=O)n1NC(=O)c1cccs1,–,–,–,–,–
CCC1CCCCN1CCCNC(=O)c1ccc2c(c1)N(Cc1ccc(Cl)cc1)C(=O)c1ccccc1S2(=O)=O (centres undefined),–,·,·,·,·
Cc1ccsc1/C=N/NC(=O)c1nnn(-c2nonc2N)c1CSc1ccccc1,–,2.5µM,–,–,4µM
CCSC[C@H](NC(=O)[C@H](C)NC(=O)[C@@H](N)Cc1ccc(O)cc1)C(=O)N[C@@H](CC(=O)O)C(=O)N[C@H](C(=O)N[C@@H](C)C(=O)N[C@H](C(=O)N[C@@H](CSCC)C(=O)N[C@H](C(=O)N[C@H](C(=O)N[C@@H](Cc1cnc[nH]1)C(=O)N[C@@H](CCCNC(=N)N)C(=O)N[C@@H](CC(C)C)C(=O)N[C@@H](C)C(=O)NCC(=O)N[C@@H](CC(C)C)C(=O)N[C@@H](CC(C)C)C(=O)N[C@@H](CO)C(=O)N[C@@H](CCCNC(=N)N)C(=O)N[C@@H](CO)C(=O)NCC(=O)NCC(=O)N[C@H](C(=O)N[C@H](C(=O)N[C@@H](CCCCN)C(=O)N[C@@H](CC(N)=O)C(=O)N[C@@H](CC(N)=O)C(=O)N[C@@H](Cc1ccccc1)C(=O)N[C@H](C(=O)N1CCC[C@H]1C(=O)N[C@H](C(=O)N[C@@H](CC(N)=O)C(=O)N[C@H](C(=O)NCC(=O)N[C@@H](CO)C(=O)N[C@@H](CCCCN)C(=O)N[C@@H](C)C(=O)N[C@@H](Cc1ccccc1)C(N)=O)C(C)C)[C@@H](C)O)C(C)C)C(C)C)C(C)C)[C@@H](C)O)C(C)C)[C@@H](C)O)[C@@H](C)O,·,–,·,·,–
Cn1nc(-c2ccccn2)nc2c(=O)n(C)c(=O)nc1-2,–,0.447µM,–,–,0.562µM
CCOC(=O)Cn1c(=NC(=O)C2COc3ccccc3O2)sc2cc(S(N)(=O)=O)ccc21 (centres undefined),–,–,–,–,–
Cc1cc(Cl)ccc1OCc1cc(=O)n2c3c(sc2n1)CCCC3,–,·,·,·,·
COc1ccccc1/C=C\C=N\NC(=O)c1ccco1,–,?,–,–,?
C=CCNC(=S)Nc1ccc(F)cc1F,–,–,–,–,–
COCCCNC(=S)NCCc1ccc(F)cc1,–,10µM,–,–,?
Cc1cc(Nc2cc(F)ccc2C)nc(-n2nc(C)cc2C)n1,–,·,·,·,·
O=C(N/N=C/c1ccc(-c2cccc([N+](=O)[O-])c2)o1)[C@H]1C[C@@H]1c1ccccc1,–,–,–,–,–
CCOc1ccc(NC(=S)N(CC)Cc2ccccc2)cc1,·,14.1µM,·,·,–
CCCC(=O)NC(C)c1nc2ccccc2n1C (centres undefined),–,–,–,–,–
CCCCC(=O)Nc1nnn(CCC)n1,–,–,–,–,–
C=CCn1c(-c2cc(Cl)ccc2OC)n[nH]c1=S,–,11µM,–,–,18µM
SMILES,ERG Ets-DNA blk,RORg inh,Giardia killer,Integrin act MD,Gal4-VP16 FLuc
O=S(=O)(Nc1cc(O)cc2cccnc12)c1ccc(Cl)s1,·,3.98µM,·,·,?
NS(=O)(=O)c1ccc(CCNC(=O)CSc2nc3ccsc3c(=O)n2CC(=O)O)cc1,–,–,–,–,–
O=C(N/N=C/C=C/c1ccc(Br)cc1)C(O)c1ccccc1 (centres undefined),–,11µM,?,–,?
CCc1cc2c(=O)c(-c3nc4ccccc4n3C)c(COCC(=O)O)oc2cc1OC(=O)C(C)(C)C,–,4.5µM,–,–,–
CCCCCCCC[N+](CCCCCCCC)(CCCCCCCC)CCCCCCCC,·,4.5µM,·,·,2µM
O=C(Nc1ncc(Cc2cc(Cl)ccc2Cl)s1)c1ccc([N+](=O)[O-])cc1,–,1µM,–,–,4.47µM
Cc1ccc(-n2c(=O)c3cccnc3n2CC(=O)Nc2ccc(Br)cc2)cc1C,–,·,·,·,·
Cc1ccc(C(=O)CN2/C(=C(\O)c3ccccc3)C(=O)c3ccccc3S2(=O)=O)c(C)c1,–,12.6µM,–,–,?

# High-throughput results: PubChem BioAssay, National Center for Advancing Translational Sciences (NCATS)
